Values joined by “and” are separate entries in the source; they are usually repeats but may differ in a detail not shown here. Equal entries are not always repeated. Results filed as inconclusive are left out. Active and inactive are the calls of the source. How the source made its calls: active means hit-call score of the fitted dose curve at least 0.9, where 1 is the maximum; inconclusive means response in the unintended direction; inactive means score below 0.9.
system: not listed separately; assay: TOX21_p53_BLA_p3_viability: Viability Assessment in the Tox21 HCT-116 p53 Agonism Beta-lactamase Assay, Phase 3 (AID 2283593);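 further: cells exposed to compound for 16 h before reading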
Summary of the method: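 Cellular ATP was quantified by CellTiter-Glo luminescence, read after 30 min at room temperature. Beforehand, HCT116 cells (4000/well) received compound 5 h post-seeding, 217-fold diluted from DMSO, then incubated 16 h at 37C.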

Structure (SMILES) | AC50 | outcome
C=CC(=O)OCC(CC)(COC(=O)C=C)COC(=O)C=C | 69.2 µM (active) and 16.2 µM (active) | –
c1ccc2c(c1)Nc1ccccc1S2 | – | inactive
[N-]=[N+]=[N-] | – | inactive
C=C(C)C(=O)OCC1CO1 (stereo unspecified) | – | inactive
CCOS(=O)(=O)OCC | – | inactive
Cc1cccc(N)c1 | – | inactive
Cc1ccc(N)cc1N | – | inactive
CCOc1ccc(C(C)(C)COCc2cccc(Oc3ccccc3)c2)cc1 | – | inactive
CCN(CC)c1ccccc1 | – | inactive
CCOC(=O)c1ccccc1C(=O)OCC | – | inactive

molecular target: Cellular tumor antigen p53 (Homo sapiens) (UniProt P04637); assay: TOX21_p53_BLA_p3_ratio: Tox21 HCT-116 p53 Agonism Beta-lactamase Assay, Ratio, Phase 3 (AID 2283596)
Summary of the method: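 HCT116 p53-bla cells (4000/well) given compound in DMSO (217-fold dilution) after 5 h, incubated 16 h at 37C. CCF4-AM substrate 2 h at room temperature; 460/530 nm emission ratio, gain fitted against DMSO.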

Sequence of Cellular tumor antigen p53 (Homo sapiens) (P04637 whole entry, looked up): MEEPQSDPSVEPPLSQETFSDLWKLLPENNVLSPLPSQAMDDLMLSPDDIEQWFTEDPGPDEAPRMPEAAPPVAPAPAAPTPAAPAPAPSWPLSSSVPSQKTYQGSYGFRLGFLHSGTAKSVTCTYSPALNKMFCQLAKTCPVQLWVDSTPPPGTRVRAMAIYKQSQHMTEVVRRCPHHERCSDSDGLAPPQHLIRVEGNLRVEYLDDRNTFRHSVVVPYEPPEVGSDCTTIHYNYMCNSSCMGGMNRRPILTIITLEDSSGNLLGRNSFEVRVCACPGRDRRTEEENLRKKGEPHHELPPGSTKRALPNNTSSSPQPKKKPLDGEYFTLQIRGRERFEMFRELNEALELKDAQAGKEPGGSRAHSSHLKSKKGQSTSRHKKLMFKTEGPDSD

Structure (SMILES) | outcome
CC(Cc1ccc(OCC(=O)O)cc1)NCC(O)c1csc(C(F)(F)F)n1 (stereo unspecified) | inactive
O=C(O)C1C(C(=O)O)C2(Cl)C(Cl)=C(Cl)C1(Cl)C2(Cl)Cl (stereo unspecified) | inactive
C=CC(=O)OCC(CC)(COC(=O)C=C)COC(=O)C=C | inactive
c1ccc2c(c1)Nc1ccccc1S2 | inactive
[N-]=[N+]=[N-] | inactive
C=C(C)C(=O)OCC1CO1 (stereo unspecified) | inactive
CCOS(=O)(=O)OCC | inactive
Cc1cccc(N)c1 | inactive
ClC(Cl)(Cl)c1ccccc1 | inactive
Cc1ccc(N)cc1N | inactive
CCC1(c2ccccc2)C(=O)N=C(O)NC1=O (stereo unspecified) | inactive
O=P1(N(CCCl)CCCl)NCCCO1 (stereo unspecified) | inactive
c1cc2c3c(cccc3c1)CC2 | inactive
CCN(CC)c1ccccc1 | inactive
CCOC(=O)c1ccccc1C(=O)OCC | inactive

system: not listed separately; assay: TOX21_p53_BLA_p4_viability: Viability Assessment in the Tox21 HCT-116 p53 Agonism Beta-lactamase Assay, Phase 4 (AID 2283597);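 further: hits lower the luminescence signal meaning cytotoxicity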
Summary of the method: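 Compound exposure of HCT116 cells lasts 16 h at 37C, 5% CO2, with DMSO stocks diluted 217-fold. Cellular ATP is then quantified by CellTiter-Glo luminescence after 30 min at room temperature.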

Structure (SMILES) | AC50 | outcome
C=CC(=O)OCC(CC)(COC(=O)C=C)COC(=O)C=C | 75.7 µM (active) and 97.1 µM (active) | –
c1ccc2c(c1)Nc1ccccc1S2 | – | inactive
[N-]=[N+]=[N-] | – | inactive
C=C(C)C(=O)OCC1CO1 (stereo unspecified) | – | inactive
CCOS(=O)(=O)OCC | – | inactive
Cc1cccc(N)c1 | – | inactive
ClC(Cl)(Cl)c1ccccc1 | – | inactive
CCC1(c2ccccc2)C(=O)N=C(O)NC1=O (stereo unspecified) | – | inactive
c1cc2c3c(cccc3c1)CC2 | – | inactive
CCN(CC)c1ccccc1 | – | inactive
CCOC(=O)c1ccccc1C(=O)OCC | – | inactive

From PubChem BioAssay (EPA / NIEHS)
